# Screening data: PubChem BioAssay, several laboratories
# HIF activator – HIF pathway transcriptional activation; U2OS HRE-luciferase reporter, luminescence; normalized: DMSO 0%, desferrioxamine 100%; activation, % at 7.5 µM (by protocol); 300,000 compounds, 0.32% hits; AID 1910;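 active = mean activation of at least 10% of the iron chelator positive control signal, with at least half of replicates also reaching 10%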
# AHR act – activates the human aryl hydrocarbon receptor | AHR-responsive luciferase reporter cells, luminescence | activation, % at 5 µM | 320,000 compounds, 2.5% hits | P35869; in the data active = activation above about 47%;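 note: 0% = vehicle wells and 100% = reference agonist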
# PLC-gamma1 inh – PLC-gamma1 (human) inhibition, primary screen. P19174. purified PLC-gamma1, fluorogenic substrate, fluorescence. inhibition, % at 12.2 µM. 370,000 compounds, 0.84% hits. AID 720700
# CR mimetic SO – lowers age-related superoxide in aged yeast cells; S. cerevisiae aged cells, superoxide DHE fluorescence; stronger effect = lower value; superoxide response (% of plate mean), % at 10 µM; 330,000 compounds, 0.18% hits; AID 2690;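 active = superoxide response under a set limit, about three screen SD below normal, cut at about 65% in these data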;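 note: yeast aged for seven days with compound at 30 °C before DHE staining; 100% = average MFI of all compound-treated wells on the plate with controls excluded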
# PLCb3 inh – PLC-beta3 (human) inhibition, primary screen | Q01970 | Purified PLC-beta3, fluorogenic substrate, fluorescence | inhibition, % at 12.2 µM | 370,000 compounds, 0.18% hits; in the data active = inhibition above about 11%;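 note: 0% = median of compound wells on plate and 100% = full blocker control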
# sPLA2-III inh – Inhibits HGIII-sPLA2 liposome hydrolysis, primary screen; Q9NZ20; QFRET BODIPY PC-A2 liposome hydrolysis, fluorescence; inhibition, % at 12.2 µM; 370,000 compounds, 0.56% hits; AID 743126;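 active = inhibition above mean plus 3 SD of compounds lying within the high and low control bounds, cut at about 19% in these data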;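 note: 0% = median of test compound wells and 100% = no enzyme DMSO wells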
# Target sequence (Q9NZ20 whole entry, looked up): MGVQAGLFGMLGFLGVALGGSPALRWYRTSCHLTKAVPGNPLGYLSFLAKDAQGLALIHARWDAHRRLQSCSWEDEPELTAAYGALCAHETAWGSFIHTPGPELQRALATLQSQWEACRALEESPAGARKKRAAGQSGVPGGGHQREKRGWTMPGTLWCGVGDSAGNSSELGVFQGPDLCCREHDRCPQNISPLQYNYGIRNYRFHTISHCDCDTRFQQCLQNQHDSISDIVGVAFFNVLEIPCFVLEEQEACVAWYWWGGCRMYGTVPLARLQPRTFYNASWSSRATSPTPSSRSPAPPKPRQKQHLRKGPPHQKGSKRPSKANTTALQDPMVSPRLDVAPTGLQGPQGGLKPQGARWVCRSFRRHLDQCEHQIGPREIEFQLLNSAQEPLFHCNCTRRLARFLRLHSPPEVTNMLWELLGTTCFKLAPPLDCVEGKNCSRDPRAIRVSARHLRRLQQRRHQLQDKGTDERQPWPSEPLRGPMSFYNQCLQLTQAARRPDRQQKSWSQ
# PLCg1 ctr – counter-screen for PLC-beta3 inhibitors: inhibitors of human PLC-gamma1; shares compounds with PLC-gamma1 inh; purified PLC-gamma1, fluorogenic substrate, fluorescence; inhibition, % at 12.3 µM; 3,300 compounds, 3.1% hits
# PLCb3 confirm – confirmation of human PLC-beta3 inhibitors; purified PLC-beta3, fluorogenic substrate fluorescence; inhibition, % at 12.3 µM; shares compounds with PLC-gamma1 inh; 3,300 compounds, 1% hits; in the data active = inhibition above about 11%
# Numbers without * were called inactive; i = inactive; x = no result shown. Hits are enriched below; roughly 3.9% of the tested compounds scored in any of these assays. Cut-off read from the data, not from the text of the source, unless noted: active = inhibition above about 9.5%; inactive = the rest.
SMILES,HIF activator,AHR act,PLC-gamma1 inh,CR mimetic SO,PLCb3 inh,sPLA2-III inh,PLCg1 ctr,PLCb3 confirm
O=C1c2cccnc2C(=O)N1c1ccccc1-c1ccccc1,0,-1,12*,88,-2,1,-4,-4
COc1cccc(CN2C(=O)N(C(C)C)C(N(O)C(=O)NC(C)C)C2(C)C)c1OC (stereo not given),0,3,14*,99,15*,9,4,5
Cc1ccc2nsnc2c1S(=O)(=O)N1CCN(CCc2ccccc2)CC1,2,-2,14*,85,6,-4,-1,-1
Cc1cc(C)n2nc(SCC(=O)N3CCC(C(=O)O)CC3)nc2n1,x,-2,9,107,11*,-6,3,2
O=C(Cc1ccc(F)cc1)NCCS(=O)(=O)N1CCN(c2cccc(Cl)c2)CC1,-47,-1,-1,109,-5,-9,x,x
O=C(CSCc1ccccc1)Nc1ccc2c(c1)OCO2,4,15,-1,108,-3,-6,x,x
CCNC(=O)N(C)[C@H]1C[C@H]2c3[nH]c4cccc(-c5ccc6c(c5)OCO6)c4c3CCN2C[C@H]1[C@H](C)O,x,x,-98,x,-120,-10,x,x
O=C(NCCc1ccc(O)cc1)c1[nH]c(C(F)(F)F)nc1-c1ccccc1,x,x,13*,x,4,-6,-8,-5
CCOC(=O)c1c2c(n(Cc3ccccc3)c1C)C(=O)C(=O)c1ccccc1-2,x,x,17*,x,4,9,36*,11*
COc1ccccc1NC(=O)c1ccccc1NC(=O)c1cc(Cl)ccc1NC(=O)c1ccco1,0,41,-9,83,-16,2,x,x
Cc1ccccc1C(=O)NC1CCN(Cc2nnnn2C2CCCC2)CC1,1,1,14*,102,3,7,12*,5
O=C(N/N=C/c1ccc(OC(=O)c2cccs2)cc1)c1ccc(F)cc1,1,5,10*,102,11*,4,-1,5
O=C(Nc1cccnc1)C12CC3CC(CC(C3)C1)C2,0,0,2,85,11*,3,-9,-3
C=CCNC(=S)NNC(=O)CCC(O)CCCCC (stereo not given),0,0,9,99,12*,5,-4,-1
COC(CNC(=O)[C@H](Cc1ccccc1)NC1(C(=O)NC2CCCCC2)CCCC1)OC,x,x,9.8*,x,10,8,-1,0
O=C(CCc1nc(-c2ccccc2Cl)no1)Nc1cccnc1,0,0,5,96,-2,3,x,x
COc1cccc(NC(=O)C(Sc2nnc(-c3ccncc3)n2-c2ccc(Cl)cc2)c2ccccc2)c1 (stereo not given),-2,7,11*,106,4,-22,0,-1
CCNc1nnc(SCC(=O)N2c3ccccc3NC(=O)CC2C)s1 (stereo not given),x,1,-2,109,-2,5,x,x
COc1ccc(S(=O)(=O)N2CCN(C(=O)c3cc(-c4ccc(C)cc4)n[nH]3)CC2)cc1,0,2,5,148,0,-30,x,x
C[C@@H]1CN([C@@H](C)CO)C(=O)CCCn2nncc2CO[C@@H]1CN(C)S(=O)(=O)c1cn(C)cn1,x,x,-1,x,-1,8,x,x
Nc1cccc(S(=O)(=O)N2CCCN(S(=O)(=O)c3ccc4c(c3)OCCO4)CC2)c1,x,x,1,x,0,-2,x,x
COc1ccccc1NC(=O)Nc1ccc2c(c1)OCCO2,5,14,2,109,12*,9,-1,1
Cc1c([N+](=O)[O-])cnc(Sc2ccccc2)c1[N+](=O)[O-],2,-2,11*,89,1,-34,9.5*,0
COc1ccc(-c2cn[nH]c2N)cc1,0,3,12*,106,4,14,-8,-2
COc1ccc(-n2c(SCC(=O)Nc3ccccc3-c3ccccc3)nnc2-c2ccccn2)cc1,x,x,10*,x,6,5,1,-4
SMILES,HIF activator,AHR act,PLC-gamma1 inh,CR mimetic SO,PLCb3 inh,sPLA2-III inh,PLCg1 ctr,PLCb3 confirm
Cc1ccc(NC(=O)CN(C)C(=O)CSc2nnc(C)s2)cc1,x,0,-1,101,5,3,x,x
FC(F)(F)c1nc(Oc2ccccc2)c2ccccc2n1,0,-1,10*,110,2,3,1,1
N=c1n(Cc2ccccc2)c2ccccc2n1CC(O)COc1ccc(Cl)cc1Cl (stereo not given),-8,x,12*,x,5,4,-2,-3
CCn1ncc(Br)c1C(=O)Nc1cccc(F)c1,-1,14,-3,108,-5,3,x,x
CCCCNC(=O)C1CCCN1C(=O)Nc1cccc(C)c1 (stereo not given),x,x,1,x,-1,3,x,x
COC(=O)C1CN(Cc2ccccc2)CCS(=O)(=O)N1Cc1cn(Cc2ccccc2Br)nn1 (stereo not given),x,x,2,x,3,-8,x,x
COc1ccc(C2C(C(=O)Nc3cc(Cl)ccc3F)CCC(=O)N2c2ccc(OC)cc2)cc1 (stereo not given),x,x,4,x,2,-25,x,x
Cc1ccnc(NC(=O)C23CC4CC(CC(C4)C2)C3)c1,0,21,8,108,11*,1,-2,-2
CCN(CC(=O)Nc1ccc(OC)cc1)C(=O)CN1C(=O)NC(C)(c2ccc3ccccc3c2)C1=O (stereo not given),0,-4,-3,101,-7,-13,x,x
COc1cc(/C=N/NC(=O)c2cccnc2)ccc1OCC(=O)Nc1c(C)cc(C)cc1C,0,15,10*,110,9,8,-50,-50
CC(C)(C)c1cc(C(=O)CCN2CCOCC2)cc(C(C)(C)C)c1O,0,0,13*,94,-2,16,-6,-5
C=CCNC(=S)N/N=C/c1ccccc1OCCOc1ccccc1,0,12,-33,100,-11,9,x,x
Clc1ccc(-c2nnc(SCc3cccc4ccccc34)n2Cc2ccco2)cc1,x,x,3,x,2,-3,x,x
CCCCOC(=O)c1ccc(NC(=O)CSC2=Nc3ccccc3C3CC=NN23)cc1 (stereo not given),0,14,-3,102,1,-3,x,x
C/C(=N\Nc1ccc(S(=O)(=O)N2CCOCC2)cc1[N+](=O)[O-])C(C)C,0,0,10*,97,-1,14,-1,-2
CCOc1ccc(C(=O)Oc2cc(C)[nH]c(=O)c2[N+](=O)[O-])cc1OCC,0,3,10*,88,2,9,6,4
COc1ccc(Nc2nc(C)nc3c2oc2ccccc23)cc1,0,11,-51,90,-74,-2,x,x
COc1ccc(CNC(=O)C(C)Cc2ccccc2)cc1O (stereo not given),-8,2,12*,108,7,3,-5,-3
